Hits are enriched below; roughly 7.4% of the tested compounds scored in any of these assays.
FLuc counter: counter-screen for miR-21 project: firefly luciferase inhibitors or activators | purified FLuc, Km substrates, luminescence inhibition | Potency, µM (doses to about 57.5 µM), for the others: top-dose activity change, negative = inhibition, usual class: inhibitors | actives 6.9% (n = 360,000) | AID 588342;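 also: plate controls were vehicle for no effect and reference inhibitor for full effect; nearly all actives have a fitted effect of over 55% in size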
Target sequence (P08659 whole entry, looked up): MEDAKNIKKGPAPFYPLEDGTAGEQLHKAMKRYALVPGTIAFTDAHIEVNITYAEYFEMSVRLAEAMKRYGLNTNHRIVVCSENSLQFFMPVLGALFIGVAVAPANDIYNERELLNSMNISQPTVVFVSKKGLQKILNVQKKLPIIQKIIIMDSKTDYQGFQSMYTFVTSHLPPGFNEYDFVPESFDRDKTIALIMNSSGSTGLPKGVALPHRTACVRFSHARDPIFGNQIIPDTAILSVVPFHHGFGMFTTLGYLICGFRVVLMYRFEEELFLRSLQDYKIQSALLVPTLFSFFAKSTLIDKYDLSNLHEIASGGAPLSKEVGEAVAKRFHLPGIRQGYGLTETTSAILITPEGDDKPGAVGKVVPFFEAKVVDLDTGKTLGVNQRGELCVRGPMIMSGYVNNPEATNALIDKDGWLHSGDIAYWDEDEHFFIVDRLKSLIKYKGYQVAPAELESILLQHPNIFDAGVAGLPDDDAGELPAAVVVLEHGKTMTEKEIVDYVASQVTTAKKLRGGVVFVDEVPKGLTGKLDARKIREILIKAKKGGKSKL
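Biochemical qHTS of compounds, final roughly 60 µM downward over six points, against 10 nM purified firefly luciferase using Km concentrations of substrates (10 uM D-luciferin, 10 uM ATP) in Tris acetate pH 7.5 buffer; luminescence output.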
NPC1 prom act: activators of NPC1 promoter | Huh7 NPC1 promoter luciferase reporter, 24 h | actives 2.4% (n = 320,000) | Potency, µM (highest dose often 9.22 µM), for the others: at the top dose activation, actives largely listed as activators; also: % of control where 0% means no effect; nearly all actives have a fitted effect of over 60% in size
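Quantitative HTS used a cell-based reporter: Huh7 cells stably bearing the NPC1 promoter upstream of luciferase were treated with compounds for 24 h, and promoter activation was read as luminescence.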
p53 reactivation: mutant p53 re-activation in reporter cells; H1299 p53-A138V BP100-luciferase reporter, luminescence, 24 h; Potency, µM (highest dose often 92.2 µM), for the others: at the highest dose activity change, positive = activation, most hits filed as activators; actives 0.063% (n = 320,000); AID 504706; also: % of control where 0% means no effect; nearly all actives have a fitted effect of over 45% in size
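H1299 (p53-null), stable ts p53-A138V + BP100-Luc; 1000 cells/well, Opti-MEM/10% FBS; cpd 4 pt, 1:5; 24 h, 37 deg C, 5% CO2; detection reagent 10 min RT; luminescence.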
SMN2 splice up: SMN2 splice variant enhancement | HEK293 SMN2-luciferase splicing reporter, luminescence, 30-36 h | Potency, µM (doses to about 46.1 µM), for inactives: at the top dose activity change, positive = activation, hits mostly activators | actives 2.8% (n = 210,000); also: % of control where 0% means no effect; nearly all actives have a fitted effect of over 55% in size
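qHTS luciferase splicing reporter: luminescence rises when SMN2 exon 7 is included in transfected HEK293 cells. Compound exposure lasted 30-36 h at 37C, with 4.5 mM final sodium butyrate as control, followed by a ONE-Glo read.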
ELG1 genotox: genotoxicity induction in ELG1-luciferase HEK293T cells; Potency, µM (doses to about 46 µM), inactives show at the top dose activity change, positive = activation, usual class: activators; AID 504466; actives 1.3% (n = 330,000); HEK293T ELG1-luciferase reporter, luminescence, 16 h; also: % of control where 0% means no effect; nearly all actives have a fitted effect of over 60% in size
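HEK293T cells expressing luciferase-tagged ELG1 were exposed to compound or DMSO vehicle for 16 hr at 37 °C and 5% CO2. Luciferase activity was then measured with ONE-Glo after 30 min at room temperature.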
Rab9 promoter act: activators of Rab9 promoter; Huh7 Rab9 promoter-luciferase reporter, luminescence, 24 h; Potency, µM (doses to about 9.22 µM), for inactives: top-dose activation, negative = inhibition, usual class: activators; actives 2.8% (n = 320,000); AID 485297; also: % of control where 0% means no effect; nearly all actives have a fitted effect of over 60% in size
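Steps: seed 1500 Huh7 Rab9-luc cells per well, rest 2 h at 37 °C; add compound in DMSO; incubate 24 h; add luciferase reagent, 10 min ambient; read luminescence.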
Starred values were filed as active, the others as inactive; ? = inconclusive; . = no result given; [ ] = dose if it differs, or a comment. Calls follow the shape of the dose curve; as a rule, active = well fitted curve in the direction sought with a large enough effect; inconclusive = small, poorly fitted or top-dose-only effect, or another doubt; inactive = no such curve, though single readings can be large; an effect the other way counts as inactive or inconclusive. Potency is read from the fitted curve at half-maximal effect.

SMILES | FLuc counter | NPC1 prom act | p53 reactivation | SMN2 splice up | ELG1 genotox | Rab9 promoter act
O=C(N/N=C/c1cccc(NC(=O)c2ccc(Cl)cc2)c1)c1cccc(O)c1 | 1.9µM* | 1.3µM* | 17% | . | -3% | 2.8µM*
Cc1c(C(=O)c2ccccc2)oc2ccc3ccccc3c12 | 4.8µM* | ? | ? | . | ? | 3.2µM*
CCN(Cc1ccccc1)C(=O)Cn1c(=O)n(Cc2ccccc2)c(=O)c2c1c1cc(OC)ccc1n2C | 0% | . | . | 7% | . | .
O=C(Cc1n[nH]c(=O)c2ccccc12)OCC(=O)c1ccc2c(c1)OCCO2 | 13µM* | -8% | 23% | -19% | ? | -10%
CC(C)OC(=O)c1c(-c2ccccc2)c(-c2ccccc2)nn(C)c1=O | ? | . | . | -105% | . | .
CC(=O)Nc1ccc(NC(=O)c2ccc3c(c2)NC(=O)c2ccccc2S3)cc1 | 1% | . | . | -3% | . | .
Cc1ccc(C(=O)O)cc1-c1ccc(C=C2C(=O)c3ccccc3C2=O)o1 | 17µM* | 0% | 0% | 16% | 0% | -4%
O=C(/C=C/c1ccccc1Cl)NNC(=O)c1ccncc1 | 21µM* | 2% | 12% | . | 1% | 20%
Cc1c(NC(=O)COC(=O)c2cccn2C)c(=O)n(-c2ccccc2)n1C | . | . | 7% | . | 3% | .
Cc1ccc(C(=O)Nc2nccc(-c3cccs3)n2)cc1 | 13µM* | 29% | 3% | 14% | 3% | 17%
O=[N+]([O-])c1cc2c(cc1/C=N/Nc1nc(Nc3ccccc3)nc(N3CCCCC3)n1)OCO2 | 2.1µM* | 19% | 6% | -5% | 9% | 25%
CCCCCc1nc(-c2nonc2N)no1 | 1% | -2% | 6% | 4% | 3% | -6%
COc1ccc(OCc2cc(C(=O)NC(C)c3cnn(C)c3)no2)c(Cl)c1 (centres undefined) | 13µM* | ? | 9% | . | ? | ?
CC(C)(C)c1ccc(C(=O)Nc2ccc(CN3CCS(=O)(=O)CC3)cc2)cc1 | 9.5µM* | -17% | -1% | . | -1% | -31%
COc1cc(SC)ccc1C(=O)N1CCC(Cc2ccccc2)CC1 | . | -19%[46.1 µM] | . | . | . | -21%[46.1 µM]
Cc1nn(Cc2ccccc2Cl)c(C)c1NC(=O)c1cc(C(C)C)on1 | -15% | . | . | ? | . | .
O=C(O)c1ccc(/C=N/NC(=O)c2cc3ccccc3cc2O)cc1 | . | . | 5% | . | 0% | .
CCCCCCCC1=CC2=C(Cl)C(=O)C(C)(OC(C)=O)C(=O)C2=CN1C (centres undefined) | . | . | . | -4% | . | .
O=C(/C=C\c1ccco1)NC(=S)Nc1ccccc1O | ? | ? | 18% | . | 7% | 3.2µM*
Cc1ccc(N/N=C2\CC(=O)c3ccccc32)cc1Cl | 9.5µM* | 2% | 15% | . | ? | 16%
Cc1ccc(C(=O)NN2C(=O)/C(=C/c3cn(C)c4ccccc34)SC2=S)cc1 | ? | 14% | 6% | 10% | -4% | 8%
O=C1OCCC1Sc1nnc(-c2ccc(Cl)cc2Cl)o1 (centres undefined) | 1.3µM* | 0% | -9% | . | -5% | -4%
CCOC(=O)C1CCN(C(c2cccc(F)c2)c2c(O)cc(C)n(CCOC)c2=O)CC1 (centres undefined) | -2% | . | . | . | . | .
C/C(N)=C(/C#N)C(=O)CSc1nnc(-c2ccc3c(c2)OCO3)o1 | 0.27µM* | 0.28µM* | . | 1.1µM* | 0.58µM* | 0.1µM*
Cc1cc(=O)oc2cc(NC(=O)c3ccccc3Cl)ccc12 | 11µM* | 3.2µM* | 21% | . | 15µM* | 3.5µM*
SMILES | FLuc counter | NPC1 prom act | p53 reactivation | SMN2 splice up | ELG1 genotox | Rab9 promoter act
COc1ccc(C(=O)Nc2cc(C)c(NC(=O)c3ccccn3)cn2)cc1 | 1.1µM* | ? | 20% | . | 2% | ?
CCCCC(=O)N1CCN(c2nc3ccc(Br)cc3s2)CC1 | ? | 24% | 6% | . | 6% | -4%
CCOc1ccc2nc(N3CCCC(C(=O)NCCCOC)C3)sc2c1 (centres undefined) | 12µM* | . | . | 14µM* | . | .
CCOc1ccc2cc(C#N)c(SCC(=O)N3CCC(C)CC3)nc2c1 | 0% | -1% | 4% | 4% | 1% | -4%
CCCCN(CC)CCNC(=O)CCC(=O)Nc1ccc2nc(N3CCN(C)CC3)cc(C)c2c1 | -4% | 8% | 3% | -11% | 6% | -3%
COc1cc(/C=N/NC(=O)c2ccccc2O)ccc1OC(=O)CC1SC(=O)NC1=O (centres undefined) | 17µM* | 1% | 7% | . | 3% | 1%
Cc1ccc(C#N)c(SCc2nnc(-c3ccc(Cl)cc3)o2)n1 | 0.43µM* | -2% | ? | -82% | ? | 1%
CCN(CC)c1ccc(NC(=O)c2cncc(Br)c2)cc1 | 17µM* | ? | ? | ? | 7% | ?
COC(=O)c1cccc(NC(=O)c2nsc3ccccc23)c1 | 0.95µM* | . | . | ? | . | .
COC(=O)c1cc2c(s1)-c1ccccc1OC2 | 24µM* | 8% | 11% | 2% | 10% | -11%
CCOC(=O)C1CCN(C(=O)Cn2ncc3c4ccccc4n(C)c3c2=O)CC1 | -11% | . | . | -5% | . | .
COC(=O)N/N=C/c1cccc(OC(=O)c2ccc3c(c2)OCO3)c1 | 17µM* | -2% | 2% | . | -1% | 0%
COC(=O)c1ccc2[nH]c(C(C)(C)O)c(C)c2c1 | 19µM* | ? | . | . | ? | ?
Cc1cc(C(=O)Cn2nc(C(=O)O)c3ccccc3c2=O)c(C)n1-c1ccc(OC(F)F)cc1 | -16% | 0% | -3% | -52% | -11% | 1%
C[C@H](NC(=O)[C@H]1N2C(=O)c3ccccc3C2SC1(C)C)C(=O)NCC1CCCO1 (some centres undefined) | -1% | -7% | 3% | . | 0% | 0%
COc1cccc(C2=NOC(C(=O)N3CCOCC3)C2)c1 (centres undefined) | 19µM* | 3.5µM* | 26% | 8% | ? | ?
O=C(O/N=C1\CCS(=O)(=O)c2sccc21)c1ccccc1 | 2.7µM* | -6% | 0% | -11% | 2% | 0%
COc1cccc2[nH]c(-c3ccccn3)nc12 | . | . | . | 4µM* | . | .
CCOCC(=O)Nc1c(C(=O)Nc2ccccc2OC)oc2ccccc12 | -18% | 29% | 2% | -11% | 10% | ?
Cc1cc(NC(=O)c2ccccc2Cl)ccc1NC(=O)c1ccccc1Cl | 12µM* | 17% | 12% | . | -1% | 17%
COc1ccc(C(=O)Nc2ccc3ccccc3c2)c(OC)c1 | 0.85µM* | 3.5µM* | . | . | 2.1µM* | ?
CC(C)(N)CO[C@H]1C[C@H]2CC[C@@]1(C)C2(C)C | . | . | . | -8%[9.22 µM] | . | .
COc1cccc(NC(=O)CN(C)C(=O)c2cccnc2Sc2ccc(C)c(C)c2)c1 | 1% | 0% | -3% | . | 3% | -4%
